± gives the standard deviation of the averaged measurements. The full data set covers some 5,400 targets. This sample favours those with the largest changes.
Biological target: T1, B1ALK7|Q14155-1|Q14155-5 (UniProt Q14155)
T1 sequence (whole entry): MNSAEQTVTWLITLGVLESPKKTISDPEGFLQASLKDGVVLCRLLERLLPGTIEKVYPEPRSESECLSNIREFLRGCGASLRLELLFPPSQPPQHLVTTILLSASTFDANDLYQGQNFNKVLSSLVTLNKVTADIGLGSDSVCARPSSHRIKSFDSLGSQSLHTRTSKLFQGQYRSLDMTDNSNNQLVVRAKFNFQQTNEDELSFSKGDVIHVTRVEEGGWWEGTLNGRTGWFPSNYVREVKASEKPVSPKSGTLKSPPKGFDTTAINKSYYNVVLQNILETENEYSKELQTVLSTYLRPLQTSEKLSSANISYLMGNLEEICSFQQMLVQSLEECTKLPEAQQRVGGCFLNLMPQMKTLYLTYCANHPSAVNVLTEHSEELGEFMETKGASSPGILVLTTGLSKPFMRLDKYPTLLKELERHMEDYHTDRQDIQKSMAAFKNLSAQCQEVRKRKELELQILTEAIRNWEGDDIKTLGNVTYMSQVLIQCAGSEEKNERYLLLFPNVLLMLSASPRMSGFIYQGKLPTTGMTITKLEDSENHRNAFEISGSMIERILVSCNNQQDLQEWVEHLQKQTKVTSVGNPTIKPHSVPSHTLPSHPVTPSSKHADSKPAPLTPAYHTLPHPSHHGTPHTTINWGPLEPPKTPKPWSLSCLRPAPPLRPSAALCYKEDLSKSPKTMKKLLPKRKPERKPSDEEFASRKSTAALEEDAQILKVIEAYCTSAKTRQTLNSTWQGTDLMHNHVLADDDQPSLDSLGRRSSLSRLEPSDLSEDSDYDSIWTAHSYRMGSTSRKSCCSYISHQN
Assay: NP40-soluble protein abundance relative to vehicle (solubility fold change) (ratio); higher = more soluble protein in presence of GTP
Protocol: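 Solubility proteome profiling in Jurkat crude lysate. Lysate was treated with Mg-GTP (0.1-10 mM) for 10 min at room temperature and 3 min at 37 °C, then solubilised with 0.8% NP40 and benzonase, followed by ultracentrifugation. Proteins were quantified by TMT10 LC-MS/MS; the value is the NP40-soluble abundance relative to the NP40-processed vehicle, from 3 independent experiments.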

Nc1nc2c(ncn2[C@@H]2O[C@H](COP(=O)(O)OP(=O)(O)OP(=O)(O)O)[C@@H](O)[C@H]2O)c(=O)[nH]1 [guanosine triphosphate] was tested, and the NP40-soluble protein abundance (concentration: 0.1mM) was 0.994 ± 0.036, the NP40-soluble protein abundance (concentration: 0.5mM) was 0.9903 ± 0.0023 and the NP40-soluble protein abundance (concentration: 1mM) was 1.004 ± 0.007. It also gave an NP40-soluble protein abundance (concentration: 2mM) of 1.01 ± 0.028, an NP40-soluble protein abundance (concentration: 4mM) of 0.996 ± 0.015 and an NP40-soluble protein abundance (concentration: 6mM) of 0.9797 ± 0.0044. The NP40-soluble protein abundance (concentration: 8mM) was 1 ± 0.033 and the NP40-soluble protein abundance (concentration: 10mM) was 0.977 ± 0.046.
